From PubChem BioAssay AID743279 (National Center for Advancing Translational Sciences (NCATS), 2014)
The campaign covered roughly 360,000 compounds. About 17,000 (4.7%) were called active. Roughly 5% stayed inconclusive and do not appear here. This excerpt belongs to a sample that is enriched for actives. A number with no mark means an inactive call. Cut-off read from the data, not from the text of the source: active = activity change below about -50%; inconclusive = mostly about -30% to -49%; inactive = weaker than that.

Experiment: qHTS for Inhibitors of Inflammasome Signaling: IL-1-beta AlphaLISA Primary Screen
Details: THP-1 LPS/ATP IL-1B secretion, 16 h; at 57.5 µM, stronger effect = lower value
Method in brief: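 Secreted IL-1B measured by AlphaLISA bead assay after 16 h compound exposure of THP-1 cells; compounds (final up to 57.5 uM) added 1 h before LPS (250 ng/mL) and ATP (1.25 mM) stimulation; lower signal means less secretion.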
% is set by controls: 0 for no effect and ±100 for the full control effect.

SMILES | activity change
COc1ccccc1CNC(=O)Cn1c(=O)oc2cc(Cl)ccc21 | -3.46%
COC(=O)N(C)C[C@@H]1OCc2cnnn2CCCC(=O)N([C@@H](C)CO)C[C@@H]1C | 1.38%
Cc1ccc(-n2cc(CN(C)Cc3nccn3C)c(-c3cccc(C)c3)n2)cc1 | -85.3% (active)
Nc1nc2ncccn2c1-c1ccccc1 | 18.6%
CCOC(=O)c1c(Cc2ccc(Cl)cc2)c[nH]c1C | -74.6% (active)
CCOC(=O)COc1nc(C)cc(C(F)(F)F)c1C#N | -4.72%
CCCOc1ccc(NC(=O)C2CCCNC2=O)cc1 (stereo not drawn) | -6.06%
Cc1nnc(NC(=O)CCCOc2ccccc2)s1 | 19.1%
COc1ccccc1-c1nnc(-c2ccc(F)cc2)o1 | 6.31%
CC(=O)n1cc([C@H]2C=C(C(=O)N3CCOCC3)O[C@@H](OCc3ccc(CO)cc3)C2)c2ccccc21 | -1.15%
CNC[C@H]1OCc2cnnn2CCCC(=O)N([C@H](C)CO)C[C@@H]1C | -6.3%
Nc1ncnc2c1ncn2[C@@H]1O[C@H](C(=O)NS(=O)(=O)c2c(Cl)nc3sccn23)[C@@H](O)[C@H]1O | -13.5%
Cn1cc(CCC(=O)NCc2ccc3c(c2)OCO3)c2ccccc21 | 0%
COc1cccc(-n2cc(C(=O)O)c3ccccc3c2=O)c1 | -59.6% (active)
CN1OC[C@@H]2CN(C(=O)c3ccc(-c4ccccc4)cc3)[C@H](c3ccc(-c4cccc(F)c4)cc3)C[C@@H]21 | 56.8%
FC(F)(F)C1CCCN(c2nsc3ccccc23)C1 (stereo not drawn) | -76% (active)
Cc1ccccc1C1=N/C(=C/c2cccnc2)C(=O)O1 | 38.6%
O=C(O)CSc1nccc2ccccc12 | -61.2% (active)
Oc1cccc(CCc2ccccn2)c1 | -8.08%
O=C(NNC(=O)C(O)c1ccccc1)NC1CCCCC1 (stereo not drawn) | 14.4%
CCCC(C(=O)N1CCOCC1)N1C(=O)C2C3C=CC(C3)C2C1=O (stereo not drawn) | -7.71%
COc1ccc(/C=C/C(=O)c2cc(Br)ccc(=O)c2O)cc1 | -2.15%
O=C(NCCS(=O)(=O)N1CCN(c2ccccc2)CC1)c1cc(=O)c2ccccc2o1 | -1.79%
CCOC(=O)C1C(C)C(C(C)(C)C)N(S(=O)(=O)c2ccc(C)cc2)C1c1ccccc1 (stereo not drawn) | -15.7%

SMILES | activity change
O=C(NCc1ccccc1)C1c2ccccc2OCC(=O)N1CCCN1CCOCC1 (stereo not drawn) | 89.8%
CCOC(=O)[C@]12CCCC=C1N(CCC1=CCCCC1)C(=O)[C@H](CC(=O)N1CCN(C(=O)c3ccco3)CC1)C2 | -5.52%
CN1CCN(c2ccc3c(c2)OC[C@H](Cc2ccccc2)NS3(=O)=O)CC1 | 2.92%
CCOC(=O)c1[nH]ncc1CN1CCCC(C(=O)c2ccc(OC)cc2C)C1 (stereo not drawn) | 0%
O=c1[nH]nc(SCCS(=O)(=O)c2ccc(F)cc2)n1-c1ccccc1C(F)(F)F | -96.7% (active)
Cc1ccnc(-n2sc3ccccc3c2=O)n1 | -95.9% (active)
CC(=O)Nc1ccc(S(=O)(=O)N2CCC(NC(=O)c3ccccc3)CC2)cc1 | 7.08%
COc1ccc(-c2ccc(CN3C(C(C)C)C(=O)N(Cc4cn(CC5CCCCC5)nn4)CCS3(=O)=O)cc2)cn1 (stereo not drawn) | -2.84%
O=[N+]([O-])c1cc(S(=O)(=O)NCCc2ccccn2)ccc1Cl | -65.1% (active)
O=C1C(Sc2cccc(F)c2)=C[C@@]2(O)CC[C@@H](O)[C@]1(Sc1cccc(F)c1)[C@H]2O | 8.29%
CC(=O)Nc1ccc(C(=O)OCC(=O)Nc2ccc([N+](=O)[O-])cc2C(F)(F)F)cc1 | -1.11%
Cn1c(=N)n(CC(O)c2ccccc2)c2ccccc21 (stereo not drawn) | 35.9%
c1ccc(CN2CCC(N=C3NN=C(c4ccc5c(c4)OCCO5)CS3)CC2)cc1 | -81.5% (active)
O=C(Nc1ccc(Sc2ccc(Br)cc2)cc1)c1ccco1 | -22.6%
CN(C)CCN(C(=O)CN1C(=O)c2ccccc2C1=O)c1nc2cc3c(cc2s1)OCCO3 | 10%
CCCS(=O)(=O)N1CCC(CCOc2ccccc2)(C(=O)OCC)CC1 | 30.8%
O=C(O)CSc1nccn1-c1cccc(Cl)c1 | 14.2%
O=C(NCC1CCCCC1)c1cc(S(=O)(=O)N2CCCCC2)ccc1N1CCOCC1 | -0.256%
CCOC(=O)C1CCCN(C(=O)c2ccc(C)c(S(=O)(=O)N3CCCCC3)c2)C1 (stereo not drawn) | 4.44%
FC(F)(F)Oc1ccc(NC(=S)NCc2ccccc2)cc1 | -95% (active)
C[C@@H]1CN([C@H](C)CO)C(=O)CCCn2nncc2CO[C@@H]1CN(C)S(=O)(=O)c1cccc(C#N)c1 | 3.99%
Cc1cc(C)n(-c2ccc(C(=O)O)cc2[N+](=O)[O-])n1 | 40.6%
O=S(=O)(c1cccc(C(F)(F)F)c1)N1c2ccccc2-n2cccc2C1c1cccnc1 (stereo not drawn) | 41.9%
COc1cccc(NC(=O)COC(=O)CCOc2ccccc2OC)c1 | -1.64%

SMILES | activity change
COc1ccccc1C(=O)NCCC(=O)NC1=NCCS1 | 22%
O=C(C[C@H]1C[C@H]2c3cc(NS(=O)(=O)c4ccc(F)cc4)ccc3O[C@H]2[C@H](CO)O1)NCc1cc(F)ccc1F | 9.17%
CC1C(=O)N(Cc2cn(CC3CCCCC3)nn2)CCS(=O)(=O)N1Cc1ccc(-c2cccc(N(C)C)c2)cc1 (stereo not drawn) | 0%
COc1cc(/C=N/n2c(C)n[nH]c2=S)ccc1OCc1ccccc1 | 20.1%
NS(=O)(=O)c1ccc(CCNC(=S)Nc2ccc(S(N)(=O)=O)cc2)cc1 | -3.65%
O=S(=O)(c1ccc(F)cc1)N1CCN(Cc2ccccc2C(F)(F)F)CC1 | 8.37%
CCOC(=O)c1c(NC(=S)SC)sc(C(=O)N2CCc3ccccc3C2)c1C | 1.46%
CC(=O)C[C@@H]1OC[C@H](CO)N1S(=O)(=O)c1ccc(C)cc1 | 5.63%
C#CCOc1ccc(/C=C2/C(=O)ON=C2C)cc1OCC | -87.9% (active)
CCCCCCCN=C(C)c1ccccc1O | 19.8%
CCN(C(=O)CN1CCN(Cc2ccccc2)CC1)c1c(N)n(Cc2ccccc2)c(=O)[nH]c1=O | 27.8%
O=C1C2C3C=CC(C3)C2C(=O)N1c1ncc([N+](=O)[O-])s1 (stereo not drawn) | 6.51%
CN(CC(=O)Nc1c(Cl)cccc1Cl)C(=O)CNC(=O)C1CCCCC1 | inactive
CCCCN1CC(COc2ccccc2)Oc2cccc(F)c2S1(=O)=O (stereo not drawn) | -1.95%
CCOc1ccc(CNC(=O)C2CCCN(c3nnc(C)c4c(C)n(-c5ccccc5)nc34)C2)cc1 (stereo not drawn) | 17.4%
c1ccc(-c2cc(N3CCCCC3)c3ccccc3n2)cc1 | -26.2%
Cc1cc(NC(=O)CSc2ncc(C(F)(F)F)cc2Cl)no1 | -7.22%
Cc1cccc(NC(=S)Nc2ccc(Cl)c(Cl)c2)c1 | -89.5% (active)
CC(=O)NCCNC(=O)c1cc(-c2cccc3ccccc23)nc2ccccc12 | 0.0656%
CCOC(=O)C1CCN(C(=O)c2ccc3c(=O)n4nc(Nc5ccccc5CC)sc4nc3c2)CC1 | -8.29%
NC(=O)C1CCN(C(=O)CC2C(=O)NCCN2Cc2cccc(Oc3ccccc3)c2)CC1 (stereo not drawn) | -6.56%
CCN(CC)S(=O)(=O)c1ccc(N2CCOCC2)c(NC(=O)C2COc3ccccc3O2)c1 (stereo not drawn) | -0.208%
CCN(c1ccccc1)S(=O)(=O)c1cc(C(=O)NCc2ccccn2)ccc1C | -10.4%
C[C@H](O)[C@@H]1C(=O)N2CCc3c([nH]c4ccccc34)[C@@H]2C[C@@H]1N(C)C(=O)Nc1ccc(F)cc1 | -16.5%

SMILES | activity change
CN(O)C(=S)c1ccccc1 | -116% (active)
CCc1cc(C(=O)c2ccc(OC)cc2)c(NC(=O)CN2CCN(C)CC2)s1 | -54.3% (active)
FC(F)(F)c1cccc(NC(=S)Nc2cccc(Cl)c2)c1 | -14.7%
CCOCCCN(C)C1CCN(C(=O)c2oc3ccccc3c2NC(=O)Cc2cccc([N+](=O)[O-])c2)CC1 | -15.5%
CCOC(=O)C1=C(c2ccc(OC)cc2)C(=O)c2ccccc2C1=O | -99% (active)
Cc1ccc([C@H]2N[C@]3(CCCN(CC4CCCCC4)C3=O)[C@H]3C(=O)N(Cc4ccccc4)C(=O)[C@@H]23)cc1 | -9.33%
Cn1cc([N+](=O)[O-])c(C(=O)Nc2ccc3c(c2)OCCO3)n1 | -66.8% (active)
O=C(CN1CCCCCC1)NCCN1C(=O)S/C(=C\c2ccccc2Cl)C1=O | -15.4%
Cc1cc(Nc2ccc(C(=O)N3CCCCC3)cc2)c2cccc(C)c2n1 | -2.62%
O=C(CSc1ncn[nH]1)Nc1nsc(-c2ccccc2)n1 | 10.9%
COc1ccccc1C(=O)NC(=S)Nc1ccc(N2CCOCC2)cc1 | -16.4%
COc1ccc(COC(=O)NC(C(=O)O)c2ccccc2)cc1 (stereo not drawn) | 7.03%
Cc1cccc2sc(N(CCCN(C)C)C(=O)CCS(=O)(=O)c3ccccc3)nc12 | -96.3% (active)
O=C1/C(=C/c2ccc(F)cc2)SC(=S)N1CCCC(=O)N1CCCCC1CCO (stereo not drawn) | -86.6% (active)
CSc1ncnc2c1ncn2CCCNCC1CCCCC1 | 16.5%
CC(C)(C)N1C(=O)c2c(C(=O)OCc3ccccc3)[nH]c(-c3ccccc3)c2C1=O | 11.9%
Cc1nc2ccc(C(=O)N(C)CC3CCCN(CCc4ccc(Cl)cc4)C3)cc2[nH]1 (stereo not drawn) | 8.01%
O=C(NCCc1ccccc1)/C(=C\c1ccc([N+](=O)[O-])cc1)NC(=O)c1ccccc1 | 4.21%
COc1ccc(-c2c(C#N)cnc(C)c2C)c(O)c1OC | -20.7%
CCCc1ccc(C(O)c2ncc(-c3cccc(OC)c3)[nH]2)cc1 (stereo not drawn) | 26%
CCOc1ccccc1-c1cc(C(=O)N2CCOCC2)c2ccccc2n1 | -12%
